104 molecules from ChEMBL document CHEMBL3988442, “University of Dundee, Small-Polar-MMV Screening Library” (2021) can be followed below.

Each structure is given as a SMILES string. Hit rate of the full screen: of about 48,000 compounds, about 13,000 (27%) showed an effect of 50% or more. The list shows a part of the results.

This experiment relates to Wolbachia pipientis. The experiment can be described thus: Anti-Wolbachia Cell-Based Screen. Format: functional. More on the design: scale not given: in the data most compounds retested in dose-response had high values. Particulars: 5 µM.
On to `Cl.Cl.c1ccc(-c2cnc3n2CCNC32CCNCC2)cc1`, for which the “Percent Effect” value is -2.159%.
To `CN(CCCc1cnn(C)c1)C(=O)C1CCCN(C2CCCC2)C1` (centres undefined) belongs -4.141%; to `Cn1cc(C2CCCN2C(=O)c2ccc(OCC3CC3)nc2)cn1` (centres undefined), 114.7%.
As to `CCn1cncc1Cn1cccc(C(F)(F)F)c1=O`, the “Percent Effect” value is 2.585%.
Take `Cc1ccc(C)c(OCc2cc(C(=O)N(C)CC(O)CO)no2)c1` (centres undefined): the “Percent Effect” value is on record as -202.7%.
On to `CCc1nccn1C1CCCN(C(=O)c2ccc(OC)c(OC)c2)C1` (centres undefined), for which the “Percent Effect” value is 97.86%.
`CC(C)CN1CCc2[nH]cnc2C12CCN(C(=O)c1ccccn1)CC2`: the “Percent Effect” value was determined as 2.853%.
As to `O=S(=O)(Cc1ccccc1CN1CC[C@H](CO)[C@H](O)C1)c1ccccc1`, the “Percent Effect” value was -17.78%.
For the molecule `O=C(C1CC1)N1CCc2nc(C3CCN(C(=O)C4CC4)C3)nc(O)c2C1` (centres undefined), the “Percent Effect” value is 98.35%.
Turning to `Cc1ccc(C(CNCc2cccnc2)N2CCOCC2)s1` (centres undefined), the “Percent Effect” value is recorded as 5.338%.
To `Cc1ccsc1C(=O)N1CCc2ncc(CN3CCCC3)n2CC1.O=C(O)C(F)(F)F` belongs -31.81%; to `CC(C)N(C)Cc1n[nH]c2c1CCN(C(=O)c1cc[nH]n1)C2`, 93.85%; to `O=C(C1CCOCC1)N1CCOCC(Cc2ncccn2)C1` (centres undefined), 97.13%.
Turning to `Cc1ccsc1C(Cn1ccnc1-c1ccccc1C(=O)O)N(C)C` (centres undefined), the “Percent Effect” value was -13.02%.
As to `CS(=O)(=O)N1CC(=O)N(CCCc2ccccc2)CC(O)C1` (centres undefined), the “Percent Effect” value turned out to be 96.22%.
In the case of `CCOC(=O)C1CCN(c2nccc(-n3nc(C)cc3C)n2)CC1`, the “Percent Effect” value was determined as 112.2%.
As to `CCc1ccc(CNC2(c3ccc(F)cc3)CCOCC2)o1`, the “Percent Effect” value is 6.225%.
In the case of `CC(=O)N(C)c1nc(CN2CCCC2Cn2cncn2)cs1` (centres undefined), the “Percent Effect” value turned out to be 102%.
Take `O=C(NCc1cccs1)C1CNCC12CCOCC2.O=C(O)C(F)(F)F` (centres undefined): the “Percent Effect” value is given as 1.102%.
`Cc1cc(F)c(S(=O)(=O)N(C)CCn2cccn2)cc1F`: the “Percent Effect” value turned out to be -6.407%.
Take `Cc1ncc(CNC(=O)N(C)Cc2ccc([S+](C)[O-])cc2)s1` (centres undefined): the “Percent Effect” value is -5.78%.
In the case of `CN(Cc1ccncc1)C(=O)Nc1cnn(CC2CCCO2)c1` (centres undefined), the “Percent Effect” value is -18.51%.
`CC(C)NC(=O)NCCCc1cc(N)n(-c2ccccc2)n1`: the “Percent Effect” value was -14.76%.
As for `CN(C)c1ncccc1C(=O)N1CCCC1Cn1cccn1` (centres undefined), the “Percent Effect” value is listed as 111.6%.
The same measure for `Cc1nc2ncc3c(=O)n(C)ccc3n2n1`: 126.9%; for `O=C(CSc1ccccc1)N1CCc2c(ncnc2N2CCOCC2)C1`: 3.982%.
For `C[C@@H]1CN2C[C@H](O)CC2CN1Cc1ccc2nccnc2c1` (some centres undefined), the “Percent Effect” value is 113.8%.
For the molecule `O=C(c1ccsc1)N1CCc2nnc(COc3cncnc3)n2CC1`, the “Percent Effect” value is recorded as -11%.
As for `Cc1nc(C(=O)N(C)C2CC(=O)N(Cc3ccccc3)C2=O)cs1` (centres undefined), the “Percent Effect” value worked out at -12.75%.
The same measure for `COCc1cnc2n1CCN(C(=O)c1cnc3ccccc3c1)C2C` (centres undefined): -17.18%; for `Cc1ncc(C(=O)NCCNc2ccncc2)s1`: 106.3%.
Regarding `O=C(O)C(F)(F)F.O=C(O)C(F)(F)F.c1snnc1CN1C[C@H]2CCC[C@@H](CN3CCOCC3)[C@H]2C1`, the “Percent Effect” value was 4.838%.
To `CN1CCC(NC(=O)CCCc2cc(Cl)sc2Cl)C1=O` (centres undefined) belongs -5.326%; to `O=C(NCCNc1cnccn1)c1scnc1Cl`, 1.056%.
Consider `Cc1ccc2oc(N3CCN(CC(=O)NC(C)C)CC3)nc2c1`, for which the “Percent Effect” value is reported as 0.7244%.
As for `CC(=O)c1c(F)cccc1N1CCC(Cc2cccnc2)CC1`, the “Percent Effect” value is -2.782%.
To `Cc1cc(C)n(CC2CN(CC(=O)N3CCNC3=O)CCO2)n1` (centres undefined) belongs 88.91%.
As to `CC(C)COC(=O)N1CCCN(Cc2nnc(C(C)(C)C)o2)CC1`, the “Percent Effect” value is given as -7.056%.
In the case of `Cc1cccc(C(C(=O)NCCCc2nnc3ccccn23)N(C)C)c1` (centres undefined), the “Percent Effect” value is listed as -0.5328%.
As to `CN1CCC(c2[nH]ncc2S(C)(=O)=O)CC1`, the “Percent Effect” value was found to be 125.9%.
Take `CCS(=O)(=O)CCNc1nc(C2CCCC2)nc2c1cnn2C`: the “Percent Effect” value was 3.087%.
Take `Cn1cc(CN2CCC(CCC(=O)Nc3ccccc3Cl)CC2)cn1`: the “Percent Effect” value is 1.121%.
`CN(C)C(=O)CN1CCC2(CCCN(c3ncc(F)cn3)C2)C1=O` (centres undefined): the “Percent Effect” value is on record as -17.79%.
In the case of `CN(Cc1nnc(C2CC2)n1C)C1CCN(Cc2ccon2)C1` (centres undefined), the “Percent Effect” value was -8.64%.
The same measure for `CCc1nnc2n1CCN(CC(=O)Nc1cc(C)on1)C2`: -12.71%.
With `CN(C)C(=O)c1noc2c1CN(C(=O)CCC1CCCCN1C)CC2` (centres undefined), the “Percent Effect” value was 11.84%.
For the molecule `COC(=O)C1CCCN1C(=O)c1ccc(Br)cc1F` (centres undefined), the “Percent Effect” value was 19.55%.
In the case of `COC1CCN(S(=O)(=O)N2CCCC(c3cccc(C(=O)O)c3)C2)CC1` (centres undefined), the “Percent Effect” value is on record as 12.84%.
To `COCC1c2nnn(CC3CC3)c2CCN1C(=O)c1cccn1C` (centres undefined) belongs -3.461%.
For the molecule `O=C(NC1CC1)c1nc2c(s1)CCCN2c1ccccc1`, the “Percent Effect” value is listed as 3.118%.
Consider `CCNc1c(C#N)c(=O)n(C)c(=O)n1C`, for which the “Percent Effect” value came to 7.391%.
With `CCCNC(=O)c1cc(OC)c(OC)cc1N(C)S(C)(=O)=O`, the “Percent Effect” value is -23.04%.
In the case of `CS(=O)(=O)NCCC1CN(Cc2ccccc2F)CCO1` (centres undefined), the “Percent Effect” value is listed as -13.1%.
On to `CN1CCCN(C[C@H]2C[C@H](CO)CN(Cc3cccnc3N)C2)CC1`, for which the “Percent Effect” value is -5.741%.
As for `Cc1c(Cl)c(C(=O)N2C[C@@H](C(=O)O)[C@H](c3cccnc3)C2)nn1C`, the “Percent Effect” value turned out to be 7.348%.
Take `CC(C)N(CC(=O)Nc1ccc(Br)cc1Cl)Cc1cccnc1`: the “Percent Effect” value is recorded as -0.1768%.
Take `Cc1ccc(N2CCCC(N3CCC(CO)CC3)C2=O)cc1` (centres undefined): the “Percent Effect” value is reported as -5.905%.
The same measure for `CC(CC#N)NC(=O)c1cc(Br)c2c(c1)OCCO2` (centres undefined): 3.147%; for `NS(=O)(=O)N1CCc2ccc(NC(=O)Cc3ccc(F)cc3)cc21`: -5.162%; for `O=C(c1ccc(O)c(Cl)c1)N1CCC(c2n[nH]c(C3CC3)n2)CC1`: 7.915%.
To `N#Cc1c(SCCN2CCCCC2)sc2c(O)cc(O)nc12` belongs 98.27%; to `Cc1cc(NC(=O)C(C)N2CCN(c3nccs3)CC2)on1` (centres undefined), -1.934%; to `CN1C[C@@H]2CC[C@H](C1)N(Cc1ccccc1OCCN1CCOCC1)C2`, -8.693%.
For `O=C(CN1CCOC(Cn2cccn2)C1)Nc1nccs1` (centres undefined), the “Percent Effect” value is -0.2623%.
Regarding `Nc1nc(C2CCN(C(=O)c3cncs3)CC2)cs1`, the “Percent Effect” value is given as -2.594%.
In the case of `Cc1cc(NC(=O)CN2CCN(c3nccs3)C(C)C2)no1` (centres undefined), the “Percent Effect” value stood at 110.3%.
The same measure for `COc1cc(CN2CCCC2)ccc1Oc1ncccc1C(F)(F)F`: 26.33%; for `Cl.Fc1ccc(F)c(CN2CCC(c3cc4ncccc4cn3)CC2)c1`: 84.15%.
Turning to `COc1cccc(S(=O)(=O)NC(=O)COc2c(C)cccc2C)c1`, the “Percent Effect” value is listed as -5.351%.
`Cc1cnc(CNC2CCc3nc(C(C)C)nn3C2)cn1` (centres undefined): the “Percent Effect” value was 130.4%.
For `c1cc(CNc2ncc(-c3cnccn3)c([C@@H]3CCCO3)n2)ccn1`, the “Percent Effect” value is listed as 102%.
With `CC(C)(C)c1ncc(CNCC2CCCn3ccnc32)s1` (centres undefined), the “Percent Effect” value is recorded as -12.55%.
On to `CCc1nnc(CN(C)Cc2cccc(C(=O)Nc3ccnn3C)c2)o1`, for which the “Percent Effect” value was -8.218%.
Take `Cc1nn(CCC#N)c(C)c1CCC(=O)N(C(C)C)C1CC1`: the “Percent Effect” value was -0.4171%.
`O=S(=O)(c1ccc(-c2nc3c([nH]2)CCNC3)cc1)N1CCCC1`: the “Percent Effect” value is -8.56%.
As for `COC(=O)c1ccc(CNCc2cn(C)nc2C)cc1`, the “Percent Effect” value is on record as 100.4%.
Turning to `Cc1cc(O)cc(=O)n1CCCC(=O)Nc1n[nH]c2cccc(F)c12`, the “Percent Effect” value was 106.9%.
The same measure for `O=C1N[C@@H]2CCN(C(=O)C3CCC3)[C@@H]2C(=O)N1c1ccc(F)cc1`: 10.21%; for `O=C(NCCN1CCCCC1)c1scnc1Cl`: 1.584%; for `CCOc1ncccc1CNC(=O)N1CCCC1c1cc(C)no1` (centres undefined): 3.544%.
As to `CCn1cnnc1C1CCN(C(=O)c2c(C)oc(C)c2C)CC1`, the “Percent Effect” value was 107.2%.
Regarding `CNC(=O)[C@H]1C[C@H]2OCC[C@H]2N(CCOc2ccc(Cl)cc2)C1.O=C(O)C(F)(F)F`, the “Percent Effect” value is reported as -0.765%.
`CCOCCN1CCN(CCC(=O)N2CCCCC2)CC1`: the “Percent Effect” value was -4.912%.
Turning to `CSC(C)CCN1CCC(n2cc(C3CCCCC3)nn2)CC1` (centres undefined), the “Percent Effect” value is given as -13.53%.
Regarding `CC(C)(Oc1ccc(F)cc1)C(=O)NCc1ccco1`, the “Percent Effect” value was -9.094%.
Turning to `CC(=O)N1N=C(c2ccco2)OC1C(=O)N(CC(C)C)CC(C)C` (centres undefined), the “Percent Effect” value is given as 91.49%.
With `Cc1ccc(F)cc1-n1c(CCCN2CCOCC2)n[nH]c1=O`, the “Percent Effect” value was 109.2%.
To `Cc1noc(C)c1CN1CC[C@H]2OCC[C@@H](C(=O)NCC3CC3)[C@H]2C1.O=C(O)C(F)(F)F` belongs -0.6103%; to `CC(C)(CO)CCCNC(=O)NC1(C)Cc2ccccc2C1`, 128.7%; to `Cc1cc(CC(=O)NCC(O)COc2ccc(F)c(F)c2)n[nH]1` (centres undefined), -4.204%.
Regarding `Cc1ccc(C(=O)N2CCC3(CC2)c2ccccc2[C@@H](N)[C@@H]3O)cc1F`, the “Percent Effect” value was -5.913%.
As to `O=S(=O)(Cc1ccccc1)NCC1CCN(c2cnccn2)CC1`, the “Percent Effect” value is recorded as -2.116%.
In the case of `O=C(NCCn1cccc1)C1CCCOC1` (centres undefined), the “Percent Effect” value was 1.95%.
The same measure for `COc1cc(NCC(=O)NC(C)(C#N)C(C)C)cc(OC)c1OC` (centres undefined): -11.73%; for `Cc1ccc(CN2CCCn3c(nc(Cn4cncn4)cc3=O)C2)s1`: -3.936%.
With `CCOC1CCCN(C(=O)Nc2cnn(CC(F)F)c2)C1` (centres undefined), the “Percent Effect” value was 6.944%.
In the case of `CCS(=O)(=O)N1CCCn2nnc(Cn3cccc3)c2C1`, the “Percent Effect” value is listed as 97.66%.
Consider `O=C(NC1CC1)[C@@H]1CCO[C@@H]2CCN(CCc3ccccc3)C[C@@H]21.O=C(O)C(F)(F)F`, for which the “Percent Effect” value is reported as 121.8%.
The same measure for `CCS(=O)(=O)CC(=O)Nc1c(C)cnn1Cc1cc(F)ccc1F`: -26.81%; for `CCN1CC(CN(C)Cc2nc(-c3ccc(C)o3)oc2C)CC1=O` (centres undefined): 106.5%.
Take `CCNC(=O)C1CCCN(C(=O)Nc2cc(C#N)ccc2OCC)C1` (centres undefined): the “Percent Effect” value is recorded as 2.708%.
In the case of `Cc1cccc(-c2c[nH]c(C3CCCN3C(=O)Cn3cc(C)cn3)n2)c1` (centres undefined), the “Percent Effect” value is listed as -5.472%.
For `Cc1csc2ncc(-c3ccnc(N4CCC[C@H](C(N)=O)C4)n3)c(=O)n12`, the “Percent Effect” value was determined as 107.6%.
In the case of `O=C(O)C(=O)O.c1cnc(-c2noc(C3CN(Cc4ccc5c(c4)CCO5)C3)n2)cn1`, the “Percent Effect” value was 6.909%.
